Screen size: about 69,000 compounds; about 8,600 (12%) showed an effect of 50% or more. This excerpt belongs to a sample that is enriched for strong results.
What follows are molecules tested on Plasmodium berghei (assay: Screen against P. berghei liver stage (PbLuc), transformed with Luciferase, at 10uM). Conditions: tested at 10 uM.
Type: functional, HepG2
For O=C(CC(F)(F)F)N1C[C@@H]2CC[C@H]1CN(Cc1ccccc1)C2, the INHIBITION was -8.47%.
CC(=O)N1CCCC(C(=O)N2CCN(c3cnn(C)c(=O)c3)CC2)C1 (centres undefined) gave an INHIBITION of 16.6%.
In the case of CC(NC(=O)NCCNc1ccccn1)c1cccs1 (centres undefined), the INHIBITION is reported as 19.6%.
COCCN(C)[C@@H]1c2ccccc2C2(CCNCC2)[C@H]1O gave an INHIBITION of 15.12%.
Molecule CC(C)CCn1c(=O)n(CCn2cccc2)c2cc(C(=O)O)cnc21 has an INHIBITION of 36.7%.
COc1cc(N2CC[C@H]3O[C@@H](C(=O)NC4CCCC4)CC[C@H]32)ncn1 was tested, and the INHIBITION was -5.31%.
For CC(=O)N1CCC2(CC1)CC(Oc1ccccc1)CO2 (centres undefined), the INHIBITION was 33.5%.
O=C(NCC(F)F)c1ccc(S(=O)(=O)N2CCCC(O)C2)cc1 (centres undefined) showed an INHIBITION of 37.3%.
With CC(O)(CNc1ccc(Cl)c(C#N)n1)c1ccccc1 (centres undefined) the INHIBITION was -25%.
Molecule CCc1ccc(CNc2cc(N3CCCC3CO)ncn2)s1 (centres undefined) has an INHIBITION of 49.1%.
CC(O)(CNC(=O)NCCc1ccc2c(c1)CCO2)c1ccsc1 (centres undefined) was tested, and the INHIBITION was 30.8%.
In the case of O=C(N1CCOCC1)N1CCC2(CC1)CN(c1ccccn1)CCO2, the INHIBITION is reported as 67.2%.
CSCCN1CCC(NC(=O)OC(C)(C)C)CC1 gave an INHIBITION of -19.7%.
O=C(c1ccco1)N1CCN2C[C@H](Oc3cncnc3)C[C@H]2C1 showed an INHIBITION of -5.63%.
With CCCS(=O)(=O)N1CCC2(CC1)CCn1c(-c3cnn(C)c3)cnc12 the INHIBITION was 85.4%.
In the case of Cc1cccc(CN2C(=O)C[C@H]3[C@@H]2CCN3Cc2ccc(F)cc2)n1, the INHIBITION is reported as -4.82%.
With Cc1csc(N2CCN(Cc3ccccn3)CC2)n1 the INHIBITION was 34.2%.
CN1CC(=O)N(c2ccccc2)CC12CCN(S(C)(=O)=O)C2 (centres undefined) was tested, and the INHIBITION was 42.7%.
In the case of Cn1c(Cn2ccnc2)nnc1C1CCN(C(=O)c2cccnc2)CC1, the INHIBITION is reported as -27.4%.
O=C(C1CCOCC1)N1C[C@@H]2[C@@H](C1)OCC(=O)N2Cc1ccncc1 gave an INHIBITION of -46.5%.
For CC(C)Sc1nnnn1C1CCCC1, the INHIBITION was 66.9%.
For Cc1nc(N2CCCCC2)ncc1-c1cc(=O)[nH]c(N2CCCC2)n1, the INHIBITION was 68.1%.
CCS(=O)(=O)N1CCC2(CCN(Cc3cccc(OC)c3)CC2)CC1 gave an INHIBITION of 34.6%.
Work on CSc1ccccc1CN1C[C@H]2C(=O)N(CC3CC3)C[C@@]2(C(=O)O)C1 yielded an INHIBITION of -26.9%.
Molecule CCCn1cc(S(=O)(=O)N[C@H]2CN(C(C)=O)C[C@@H]2C2CC2)cn1 has an INHIBITION of 24.2%.
Cc1cc(-c2nn(C)c(Cl)c2CN2Cc3ccccc3C(O)C2)no1 (centres undefined) showed an INHIBITION of 51.8%.
For Cc1sc(CN)nc1-c1ccccc1, the INHIBITION was 6.54%.
Molecule Cc1ccc2c(c1)c(CNC(=O)C1CC(=O)N(CCN(C)C)C1)nn2C (centres undefined) has an INHIBITION of 82.4%.
In the case of Cc1cc(C)c2c(N3CCC(C(=O)N4CCCC4)CC3)ncnc2n1, the INHIBITION is reported as 42.8%.
In the case of CN1C(=O)C[C@H]2[C@H]1CCN2Cc1cccc(C#N)c1, the INHIBITION is reported as 7.77%.
Molecule CC(C)=CCN1CC2(CCN(C(=O)CCn3ccnc3C)CC2)CC1=O has an INHIBITION of 27.7%.
Molecule CC(C(=O)NCc1ccc(N2CCCC2)nc1)n1cncn1 (centres undefined) has an INHIBITION of 21.6%.
With CC(C)c1nnsc1CNC(=O)C1CCN(C(=O)C2CC2)CC1 the INHIBITION was 14.9%.
Work on CCc1nc(CNc2ccc(C(=O)N3CCSCC3)cc2C)no1 yielded an INHIBITION of 15.5%.
Molecule N#Cc1c(-c2ccccc2)csc1N has an INHIBITION of 49.7%.
CCc1cc(N[C@H]2CCC[C@H]2CO)n2nc(C)c(C)c2n1 was tested, and the INHIBITION was 16.3%.
O=C(Cc1ccccn1)N1CCC2(CC1)CC(Oc1ccccn1)CO2 (centres undefined) gave an INHIBITION of 14.2%.
Molecule Cc1ccc(C(=O)NCCCN(C)S(C)(=O)=O)c(=O)[nH]1 has an INHIBITION of 40.4%.
With O=C([C@H]1C[C@H]2CN(c3ncc(F)cn3)C[C@@H]1O2)N1CCCC1 the INHIBITION was 41.2%.
For CNc1nccnc1C1CN(Cc2ccc3[nH]ccc3c2)CCO1 (centres undefined), the INHIBITION was 21.1%.
Cc1cnn(CCNCc2ccccc2C#N)c1 showed an INHIBITION of 51%.
CN(CC(=O)N1CCCC1)C(=O)Cc1csc(-c2ncccn2)n1 showed an INHIBITION of 30.057%.
For Cn1cc(Br)c(=O)c(NS(=O)(=O)c2ccc(Cl)cc2)c1, the INHIBITION was -4.68%.
Molecule CN(Cc1cc(Br)cn1C)C(=O)Cc1cccc(O)c1 has an INHIBITION of 50.8%.
Molecule CCc1nnc(CN2CCC(c3nc4cc(Cl)ccc4o3)CC2)o1 has an INHIBITION of 33.8%.
With Cc1ccc(C)c(S(=O)(=O)NCCC(=O)NCc2ccoc2)c1 the INHIBITION was -0.514%.
Molecule NC(=O)C1CCN(C(=O)NCCOc2ccc3c(c2)OCO3)C1 (centres undefined) has an INHIBITION of -69.3%.
Work on Cc1cc(=O)n(CC(=O)NCC2CCCO2)c(-c2ccc(F)cc2)n1 (centres undefined) yielded an INHIBITION of 50.1%.
CC1CCc2n[nH]c(C(=O)NCCCc3ccco3)c2C1 (centres undefined) was tested, and the INHIBITION was 6.32%.
Molecule CS(=O)(=O)c1ccccc1NC(=O)N[C@@H]1c2ccccc2C[C@@H]1O has an INHIBITION of 35%.
With Cc1nccn1CCC1CCCCN1Cc1cnc(N(C)C)nc1 (centres undefined) the INHIBITION was 33.3%.
Molecule Cn1cncc1-c1nnc([C@H]2CCN(CC(C)(C)C)C2)o1 has an INHIBITION of 57.4%.
For COc1ccc(OC2CCN(c3ccncc3)CC2)cc1, the INHIBITION was 55.1%.
Molecule CCc1ccc(C(=O)NCc2cccc(S(=O)(=O)NC)c2)o1 has an INHIBITION of -14%.
